Screening results: PubChem BioAssay, University of Kansas High Throughput Screening Laboratory
Pf apPOL inh – Pf-apPOL DNA polymerase inhibition; 0.25% of 210,000 active; Recombinant Pf-apPOL, molecular beacon fluorescence, 1.5 h; inhibition, % at 10 µM
mHTT-CaM PPI inh – disrupts binding of mutant huntingtin to calmodulin | P42858 | AlphaScreen His-mHTT/GST-CaM binding, luminescence | inhibition, % at 15 µM | 3.6% of 190,000 active | AID 1671202;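 further: 0% = both proteins with DMSO and 100% = one protein alone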
Active calls of the source: *; x = not tested or not shown. Rows were chosen to be rich in hits. Some 3.5% of all compounds tested hit in one or more screens of this group. No stated cut-off is given here; in the data, active means inhibition above about 50%; inactive means the rest.

SMILES	Pf apPOL inh	mHTT-CaM PPI inh
COc1ccc(C(CCN2CCCC(C)C2)c2c(OC)cc(OC)c3c(C)cc(=O)oc23)cc1 (stereo unspecified)	-8	20
CC1(C)Oc2ccc(Cl)cc2C2CC(c3ccc(F)cc3)=NN21 (stereo unspecified)	-18	50
CN(C1=CC(=O)c2ccccc2C1=O)c1ccccc1	5	60*
N#CC1=C(SCC(N)=O)NC(=O)CC1c1ccc(Cl)cc1 (stereo unspecified)	-3	-3
COc1cc(OC)c(C2Nc3cc(C)c(C)cc3NC3=C2C(=O)CC(C)(C)C3)cc1OC (stereo unspecified)	1	9
CCOC(=O)c1cc(-c2ccc(Cl)cc2)oc1C=NOC(=O)c1ccco1	1	x
CC(=O)CC1c2cc(F)ccc2C=C(c2ccsc2)N1c1ccc(-c2cccnc2)cc1 (stereo unspecified)	4	9
CC(C)CC(=O)N1CCc2cn(C)c3cccc(c23)C1	-5	10
CC(=O)C1=C(C)NC(SCC(=O)c2cc(Cl)ccc2Cl)=C(C#N)C1c1ccco1 (stereo unspecified)	-1	2
COc1ccc(CC(=O)N2CCN(c3cccc(Cl)c3)CC2)cc1	-5	-10
COc1ccc(C(=O)ON=C2C=CC(=O)C=C2)cc1	-3	53*
COc1ccc2c(c1)c(=O)c1ccccc1n2CC(=O)Nc1ccc(C(F)(F)F)cc1	0	17
COc1cc(/C=C2\C(=O)NN(c3cccc(Br)c3)C2=O)cc(Cl)c1OC(C)C	-4	84*
CCc1ccccc1NC(=O)C1CCN(S(=O)(=O)c2ccc(OC)cc2)CC1	0	-2
O=c1[nH]c2ccc(Br)cc2c(=O)n1C1CCCCC1	-3	52*
Cc1ccc(-c2nc(N3CCOCC3)c3ccccc3n2)cc1	-4	-4
COc1cc(OC)c2c(c1C(CCN1CCCC1)c1ccc(N(C)C)cc1)OC(=O)CC2c1ccc(N(C)C)cc1 (stereo unspecified)	-10	100*
Cc1nc(C2CCCN(Cc3ccc(Br)o3)C2)n[nH]1 (stereo unspecified)	-10	50*
CCN1CCN(C(=O)c2cnn(-c3ccc(Cl)c(Cl)c3)c2C(C)C)CC1	-21	39
CC(=O)N(CCC1(c2ccccc2)CCOC(C)(C)C1)Cc1ccc(N(C)C)cc1 (stereo unspecified)	-4	75*
Cc1cc(C(=O)N2CCC(c3nc4ccncc4n3CC(C)C)C2)nn1C (stereo unspecified)	-6	-3
Clc1ccc(OCCCCn2ccnc2)c(Br)c1	-2	9
CCn1ccc(C(=O)N2CCC(c3noc(-c4ccccc4C)n3)CC2)n1	1	6
CC(=O)Nc1nc(-c2cc3cc(Cl)ccc3oc2=O)cs1	-3	-4
O=C(NC1CCCC1)C1CCCN(c2nnc3ccc(C(F)(F)F)cn23)C1 (stereo unspecified)	-1	-2
SMILES	Pf apPOL inh	mHTT-CaM PPI inh
Cc1cccc(CN2CCc3nc(N4CCCC4)ncc3C2)c1	8	84*
O=C(NC1CCN(c2ccccc2C(=O)N2CCCCC2)CC1)C1CC1	-3	9
Cc1cccc(-n2nc3c(c2NC(=O)c2ccc(Br)o2)CSC3)c1	-10	64*
O=c1[nH]c(/C=C/c2ccc(Cl)cc2)nc2ccccc12	-2	-1
Cn1c(=O)[nH]c(=O)c2c1nc(SCC(=O)O)n2Cc1cccc(Br)c1	-10	2
CC(C)CNC(=O)N1CCc2nc(-c3ccccc3)ncc2C1	-1	-11
COc1cc(C(CCN2CCCC2)c2c(OC)cc(OC)c3c(-c4ccccc4)cc(=O)oc23)cc(OC)c1OC (stereo unspecified)	-20	58*
O=C(NC1CCCCC1)c1cccc2c1CCN2C(=O)C1CC1	-6	-6
C=CCN1CCN(Cc2cc(=O)[nH]c(-c3ccccc3)n2)CC1	-2	2
Cc1ccc([C@H]2C[C@H](O)[C@@H](n3cc(C4CC4)nn3)CN2Cc2cccs2)cc1	-4	100*
N#CC1=C(N)Oc2n[nH]c(-c3ccc(Cl)cc3)c2C1c1ccc(F)cc1 (stereo unspecified)	0	17
O=C(OCc1cc(-c2cccs2)on1)c1ccc2nsnc2c1	3	-1
CC(=O)N(C1=C(N2CCCCC2)C(=O)c2ccccc2C1=O)c1ccccc1C	-12	27
O=C(c1ccsc1)N1CCN(c2[nH]ncc2-c2ccccc2)CC1	-2	63*
